Experimental data published in PubChem BioAssay (Tox21).
Inconclusive results are not listed. Activity calls are given as the source filed them. The call rests on the fitted dose curve; in most records, active means well fitted activation curve with a large enough effect in the signal ratio in the repeat runs (not every such curve was filed as active); inconclusive means weak or mixed curves; inactive means flat fitted curve, though single readings scatter; the % refers to the signal ratio.

Test: qHTS assay to identify small molecule agonists of the hypoxia (HIF-1) signaling pathway (AID 1224846)
Settings: HRE-bla ME-180 cells, beta-lactamase ratio, 17 h; series mostly up to 76.8 µM; activation: at the top concentration
From the text: U.S. Tox21 Program National Center for Advancing Translational Sciences [NCATS] NIH Chemical Genomics Center [NCGC] U.S. Environmental Protection Agency [EPA] National Institutes of Environmental Health Sciences [NIEHS] National Toxicology Program [NTP] U.S. Food and Drug Administration [FDA] Tox21 Assay Overview: Hypoxia-inducible factor-1 (HIF-1) is the major hypoxia-regulated transcription factor that controls cellular responses to low oxygen concentration. HIF-1 is composed of two subunits: hypoxia responsive HIF-1-alpha and constitutively expressed HIF-1-beta, which is also known as aryl hydrocarbon receptor nuclear translocator. During hypoxic conditions, HIF-1-alpha heterodimerizes with HIF-1-beta and translocates into the nucleus where the HIF-1 complex binds to the hypoxia-response element (HRE) and activates expression of target genes such as VEGF (vascular endothelial growth factor). The HIF-1 pathway is essential to normal growth and development, and is involved in the pathophysiology of cancer, inflammation, and ischemia. Using a beta-lactamase reporter-gene under control of the hypoxia response element, a cell-based assay [CellSensor(TM) HRE-bla ME-180 from Life Technologies, Carlsbad, CA] was used to measure hypoxia-induced signaling. Tox21 10K library compounds were measured for their ability to induce the reporter gene activity.
Tox21 Assay Protocol Summary: HRE-bla ME-180 cells were dispensed at 2,000 cells per well in 6 uL of assay medium containing 0.5% dialyzed FBS into black wall/clear-bottom 1536-well plates using a Multidrop Combi (Thermo Scientific, Waltham, MA) dispenser. After the assay plates were incubated at 37C and 5% CO2 for 5 hrs, 23 nL of compounds dissolved in DMSO, positive controls or DMSO only was transferred to each well of the assay plate using a Pintool station (Kalypsys, San Diego, CA). The assay plates were incubated at 37C and 5% CO2 for 17 hrs. One uL of LiveBLAzerTM B/G FRET substrate (CCF4-AM) (Life Technologies) was added to each well using a Flying Reagent Dispenser (Aurora Discovery, San Diego, CA).
On the % scale 0 is the no-effect control and ±100 the full control effect.

| Compound | activation |
| --- | --- |
| C=CCCC=C | 1.27% (inactive) |
| Cc1ccc(C=O)s1 | -0.206% (inactive) |
| O=C(Cl)c1cccc([N+](=O)[O-])c1 | -0.141% (inactive) |
| OCc1ccccc1O | -0.0198% [at 35.5 µM] (inactive) |
| O=C1C=CC(=O)O1 | -0.771% (inactive) |
| COc1ccc(S(=O)(=O)Nc2nnc(CC(C)C)s2)cc1 | 0.696% [at 35.5 µM] (inactive) |
| CC(Oc1c(Cl)cccc1Cl)C1=NCCN1 (stereo not given) | -0.86% [at 35.5 µM] (inactive) |
| CN1CCN(C2=Nc3cc(F)ccc3Cc3ccccc32)CC1 | 2.15% [at 35.5 µM] (inactive) |
| FC(F)(F)C(Cl)(Cl)Cl | -0.519% (inactive) |
| O=C1CCN(c2ccccc2)N1 | -0.866% (inactive) |
| O=C1Nc2ccc([N+](=O)[O-])cc2C1=O | 0.0221% (inactive) |
| Cc1c(C(=O)NCCO)[n+](=O)c2ccccc2n1[O-] | -0.927% [at 35.5 µM] (inactive) |
| CCC(=O)c1ccc2c(c1)N(CCCN(C)C)c1ccccc1S2 | -1.47% [at 35.5 µM] (inactive) |
| Oc1ccccc1F | -0.507% (inactive) |
| O=Cc1ccc(O)c(O)c1O | 0.229% [at 35.5 µM] (inactive) |
| CC1CN(c2ccccc2)NC1=O (stereo not given) | -1.25% (inactive) |
| CCCCC(=O)O[C@]1(C(=O)CO)[C@H](C)C[C@H]2[C@@H]3CCC4=CC(=O)C=C[C@]4(C)[C@@]3(F)[C@@H](O)C[C@@]21C | -2.05% [at 35.5 µM] (inactive) |
| CCOc1ccc(NS(=O)(=O)c2ccc(N)cc2)nn1 | -0.429% [at 35.5 µM] (inactive) |
| Cc1ccccc1C(=O)Nc1ccc(C(=O)N2CCCC(O)c3cc(Cl)ccc32)c(C)c1 (stereo not given) | 0.849% [at 35.5 µM] (inactive) |
| C=CCc1cc(OC)c(O)c(C(=O)NCCO)c1 | 0.74% [at 35.5 µM] (inactive) |

| Compound | activation |
| --- | --- |
| Cc1ccc([N+](=O)[O-])cc1Cl | -0.88% (inactive) |
| CCCC(CCC)(C(=O)OCC)C(=O)OCC | 0.224% [at 35.5 µM] (inactive) |
| CCCCNc1cc(C(=O)O)cc(S(N)(=O)=O)c1Oc1ccccc1 | -1.64% [at 35.5 µM] (inactive) |
| Cc1ccc(C(C)C)cc1O | -1.15% (inactive) |
| CC(=O)OC(C)OC(C)=O | -0.0028% (inactive) |
| NC(=O)Cc1cccc(C(=O)c2ccccc2)c1N | -0.979% [at 35.5 µM] (inactive) |
| Nc1cccc(S(=O)(=O)O)c1 | -0.232% (inactive) |
| Cc1cc(NS(=O)(=O)c2ccc(N)cc2)nc(C)n1 | -0.46% [at 35.5 µM] (inactive) |
| NC(=O)NS(=O)(=O)c1ccc(Cl)cc1 | -0.582% [at 35.5 µM] (inactive) |
| O=C(O[C@@H](C(=O)O)[C@@H](OC(=O)c1ccccc1)C(=O)O)c1ccccc1 | -1.14% (inactive) |
| CCCCC(CC)COC(=O)COc1cc(Cl)c(Cl)cc1Cl (stereo not given) | -1.59% (inactive) |
| N#CSCC(=O)O | -1.62% [at 35.5 µM] (inactive) |
| COC(=O)c1ccc2cc(C(=O)OC)ccc2c1 | -0.33% [at 15.8 µM] (inactive) |
| CCCCCCCCCC/C=C/C#N | -0.914% (inactive) |
| O=Cc1ccc(F)c(Br)c1 | 0.102% (inactive) |
| CCOC(=O)COc1ccc2c(c1)CC(NCC(O)c1cccc(Cl)c1)CC2 (stereo not given) | -0.586% (inactive) |
| C=O | 0.985% (inactive) |
| COC(=O)C(C)O (stereo not given) | 1.04% (inactive) |
| CCN(O)CC | -0.418% (inactive) |
| OCC(CBr)(CBr)CBr | -0.733% (inactive) |
